Measured values from PubChem BioAssay (EPA / NIEHS).
Where “and” joins values, the source holds several entries; their conditions need not be identical. Equal entries are not always repeated. Inconclusive results are not listed. Some structures have more than one record in an assay (separate samples or runs), and their calls can disagree. Calls of active or inactive are those of the source. Rule for the calls, unless noted: active = hit-call score of the fitted dose curve at least 0.9, where 1 is the maximum; inconclusive = response in the unintended direction; inactive = score below 0.9.

Legend:
[1] = target: Bile acid receptor (Homo sapiens) (UniProt Q96RI1); experiment: OT_FXR_FXRSRC1_0480: Odyssey Thera (OT) 8-hour HEK293T Protein-Complementation Assay for Farnesoid X receptor/SRC-1 Co-activator (AID 2283383)
Outline: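 HEK293T cells expressing FXR and SRC-1 fused to reporter fragments were dosed with compound for 8 h; fluorescence from the reconstituted reporter marked co-activator recruitment. Gain of signal was fitted against the DMSO baseline.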

[2] = target: Bile acid receptor (Homo sapiens) (UniProt Q96RI1); experiment: OT_FXR_FXRSRC1_1440: Odyssey Thera (OT) 24-hour HEK293T Protein-Complementation Assay for Farnesoid X receptor/SRC-1 Co-activator (AID 2283384)
Outline: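 HEK293T cells were dosed with compound and read 24 h later by fluorescence intensity from protein-fragment complementation reporting FXR/SRC-1 co-activator interaction. Gain of signal was fitted relative to DMSO negative control as baseline.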

[3] = target: Retinoic acid receptor RXR-alpha (Homo sapiens) (UniProt P19793); experiment: OT_NURR1_NURR1RXRa_0480: Odyssey Thera (OT) 8-hour HEK293T Protein Complementation Assay for Nurr1/retinoid X receptor (RXR) (AID 2283385)
Outline: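 HEK293T cells expressing Nurr1 and RXRα fused to reporter fragments were dosed with compound for 8 hours. Complex formation was read as fluorescence intensity and analysed as gain of signal against DMSO as baseline.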

[4] = target: Retinoic acid receptor RXR-alpha (Homo sapiens) (UniProt P19793); experiment: OT_NURR1_NURR1RXRa_1440: Odyssey Thera (OT) 24-hour HEK293T Protein Complementation Assay for Nurr1/retinoid X receptor (RXR) (AID 2283386)
Outline: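 HEK293T cells were dosed with compound and read 24 h later by fluorescence intensity in a protein-fragment complementation format, where Nurr1–RXRα interaction reconstitutes a split reporter. Activity was fitted as gain of signal relative to DMSO baseline.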

[5] = target: Peroxisome proliferator-activated receptor gamma (Homo sapiens) (UniProt P37231); experiment: OT_PPARg_PPARgSRC1_0480: Odyssey Thera (OT) 8-hour Protein-Complementation Assay for Peroxisome Proliferator-activated Receptor Gamma / SRC-1 Co-activator (AID 2283387);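 note: nuclear to cytoplasmic split Venus YFP fluorescence ratio reporting PPARg SRC-1 interaction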
Outline: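 Read-out: 488 nm N/C fluorescence ratio from complemented Venus YFP fragments, ≥350 cells per image, gain-of-signal fitted against DMSO baseline. Fusions of PPARg/SRC-1 with IFP1/IFP2 expressed transiently in HEK293T; compounds applied 8 h.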

[6] = target: Peroxisome proliferator-activated receptor gamma (Homo sapiens) (UniProt P37231); experiment: OT_PPARg_PPARgSRC1_1440: Odyssey Thera (OT) 24-hour Protein-Complementation Assay for Peroxisome Proliferator-activated Receptor Gamma/ SRC-1 Co-activator (AID 2283388);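 note: nuclear to cytoplasmic ratio of reconstituted Venus YFP fluorescence in fixed imaged cells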
Outline: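 Readout: nuclear-to-cytoplasmic 488 nm fluorescence ratio, ≥350 cells per image, 8 images per well, after 24 h compound exposure of HEK293T expressing PPARg/SRC-1 split-YFP fusions. Activity fitted in positive direction against DMSO.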

[7] = read-out: Tumor necrosis factor receptor superfamily member 6 (Homo sapiens) (UniProt P25445); experiment: LTEA_HepaRG_FAS: Life Technologies and Expression Analysis (LTEA) Assay for Fas cell surface death receptor (FAS) using HepaRG (AID 2283447; active = hit-call score of the fitted dose curve at least 0.9, where 1 is the maximum; inactive = score below 0.9); conditions: mRNA level, 48 h; actives raise or lower the signal
Outline: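 FAS transcript level was measured by TaqMan qRT-PCR against three housekeeping genes after 48 h chemical exposure. Cells were HepaRG, 0.5% DMSO vehicle, with a top concentration of 100 uM and half-log dilutions over eight points, in duplicate.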

[8] = read-out: Fatty acid synthase (Homo sapiens) (UniProt P49327); experiment: LTEA_HepaRG_FASN: Life Technologies and Expression Analysis (LTEA) Assay for Fatty Acid Synthase (FASN) using HepaRG (AID 2283448; active = hit-call score of the fitted dose curve at least 0.9, where 1 is the maximum; inactive = score below 0.9); conditions: mRNA level, 48 h; actives raise or lower the signal
Outline: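 Differentiated human HepaRG cells were exposed for 48 h in serum-free induction medium to eight half-log concentrations up to 100 uM in 0.5% DMSO, in duplicate. FASN mRNA was quantified by TaqMan qRT-PCR, normalized to ACTB/GAPDH/POLR2A, and fitted bidirectionally against DMSO.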

[9] = read-out: Cyclin Dependent Kinase Inhibitor 1A (CDKN1A), CDKN1A (gene 1026); experiment: LTEA_HepaRG_CDKN1A: Life Technologies and Expression Analysis (LTEA) Assay for Cyclin Dependent Kinase Inhibitor 1A (CDKN1A) using HepaRG (AID 2283450; active = hit-call score of the fitted dose curve at least 0.9, where 1 is the maximum; inactive = score below 0.9); conditions: mRNA level, 48 h; actives raise or lower the signal
Outline: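 HepaRG, 48 h dosing, 8-pt half-log series from 100 uM top, 0.5% DMSO vehicle, duplicates. Readout: TaqMan qRT-PCR of CDKN1A transcript, housekeeping-normalized (ACTB, GAPDH, POLR2A). Up/down curve fit relative to DMSO.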

[10] = CEETOX_H295R_11DCORT: CeeTox H295R High-throughput Steroidogenesis Assay for 11-Deoxycortisol (11DCORT) (AID 2283432; active = hit-call score of the fitted dose curve at least 0.9, where 1 is the maximum; inactive = score below 0.9); conditions: actives raise or lower the signal
Outline: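 H295R cells; 10 uM forskolin prestim 48 h; compound in 0.1% DMSO 48 h; media extracted with MTBE; 11-deoxycortisol by LC-MS/MS, 7-point standard curve; gain/loss vs DMSO baseline; viability by MTT in same wells.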

[11] = CEETOX_H295R_OHPREG: CeeTox H295R High-throughput Steroidogenesis Assay for OH-Pregnenolone (OHPREG) (AID 2283434; active = hit-call score of the fitted dose curve at least 0.9, where 1 is the maximum; inactive = score below 0.9); conditions: actives raise or lower the signal
Outline: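 Hormone levels in spent medium were measured by tandem mass spectrometry following liquid-liquid extraction. Cells (H295R) had been forskolin-stimulated (10 uM, 48 h) before a 48 h chemical exposure at 0.1% DMSO, with activity fitted in both directions against DMSO.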

[12] = CEETOX_H295R_OHPROG: CeeTox H295R High-throughput Steroidogenesis Assay for OH-Progesterone (OHPROG) (AID 2283435; active = hit-call score of the fitted dose curve at least 0.9, where 1 is the maximum; inactive = score below 0.9); conditions: actives raise or lower the signal
Outline: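 H295R human adrenal cells were prestimulated 48 h with 10 uM forskolin, then exposed 48 h to test chemical (0.1% DMSO final). 17alpha-hydroxyprogesterone in medium was measured by HPLC-MS/MS after MTBE extraction; bidirectional fitting vs DMSO.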

[13] = CEETOX_H295R_CORTIC: CeeTox H295R High-throughput Steroidogenesis Assay for Corticosterone (CORTIC) (AID 2283437; active = hit-call score of the fitted dose curve at least 0.9, where 1 is the maximum; inactive = score below 0.9;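 note: corticosterone secreted into medium quantified by mass spectrometry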); conditions: actives raise or lower the signal
Outline: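 Corticosterone secreted into medium is measured by reverse-phase HPLC with tandem MS following liquid-liquid extraction. Cells are forskolin-stimulated (10 uM, 48 h) before 48 h test exposure; activity fitted in both directions against DMSO.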

[14] = CEETOX_H295R_CORTISOL: CeeTox H295R High-throughput Steroidogenesis Assay for Cortisol (AID 2283438; active = hit-call score of the fitted dose curve at least 0.9, where 1 is the maximum; inactive = score below 0.9;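 note: cortisol secreted into medium quantified by LC-MS/MS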); conditions: actives raise or lower the signal
Outline: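 H295R human adrenal cells were prestimulated 48 h with 10 uM forskolin, then exposed 48 h to test chemical (0.1% DMSO final). Medium cortisol was quantified by HPLC-MS/MS after MTBE extraction; bidirectional fitting relative to DMSO baseline.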

[15] = CEETOX_H295R_DOC: CeeTox H295R High-throughput Steroidogenesis Assay for DOC (AID 2283439; active = hit-call score of the fitted dose curve at least 0.9, where 1 is the maximum; inactive = score below 0.9); conditions: actives raise or lower the signal
Outline: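 H295R adrenal cells prestimulated 48 h with 10 uM forskolin, then exposed 48 h to test chemical (0.1% DMSO final). Medium 11-deoxycorticosterone extracted with MTBE, quantified by HPLC-MS/MS; bidirectional fit versus DMSO baseline; MTT viability in same wells.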

[16] = CEETOX_H295R_ESTRADIOL: CeeTox H295R High-throughput Steroidogenesis Assay for Estradiol (AID 2283440; active = hit-call score of the fitted dose curve at least 0.9, where 1 is the maximum; inactive = score below 0.9;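 note: estradiol secreted into medium quantified by LC-MS/MS after dansyl derivatisation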); conditions: actives raise or lower the signal
Outline: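 H295R, 48 h forskolin (10 uM) prestim → 48 h compound, 0.1% DMSO final. Estradiol in medium: MTBE extraction, dansyl chloride derivatization, LC-MS/MS. Fit bidirectional vs DMSO baseline; MTT viability in same wells.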

[17] = CEETOX_H295R_ESTRONE: CeeTox H295R High-throughput Steroidogenesis Assay for Estrone (AID 2283441; active = hit-call score of the fitted dose curve at least 0.9, where 1 is the maximum; inactive = score below 0.9;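 note: estrone secreted into medium measured by LC-MS/MS after dansyl derivatization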); conditions: actives raise or lower the signal
Outline: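 H295R cells; 48 h forskolin (10 uM) prestimulation; 48 h compound exposure, 0.1% DMSO final. Medium estrone: MTBE extraction, dansyl derivatization, HPLC-MS/MS. Bidirectional fit vs DMSO.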

[18] = CEETOX_H295R_PROG: CeeTox H295R High-throughput Steroidogenesis Assay for Progesterone (PROG) (AID 2283442; active = hit-call score of the fitted dose curve at least 0.9, where 1 is the maximum; inactive = score below 0.9); conditions: actives raise or lower the signal
Outline: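 Progesterone read-out: HPLC-MS/MS on MTBE extracts of conditioned medium after 48 h chemical exposure of forskolin-primed (10 uM, 48 h) H295R cells. Gain or loss of signal was fitted relative to DMSO baseline.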

[19] = read-out: Cyclin D2 (CCND2), CCND2 (gene 894); experiment: LTEA_HepaRG_CCND2: Life Technologies and Expression Analysis (LTEA) Assay for Cyclin D2 (CCND2) using HepaRG (AID 2283449; active = hit-call score of the fitted dose curve at least 0.9, where 1 is the maximum; inactive = score below 0.9); conditions: mRNA level, 48 h; actives raise or lower the signal
Outline: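 Read-out is CCND2 mRNA level measured by qRT-PCR in human HepaRG liver cells and normalised to three housekeeping genes. Chemicals were applied for 48 h at up to 100 uM, with gain or loss fitted relative to 0.5% DMSO.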

[20] = CEETOX_H295R_ANDR: CeeTox H295R High-throughput Steroidogenesis Assay for Androstenedione (ANDR) (AID 2283436; active = hit-call score of the fitted dose curve at least 0.9, where 1 is the maximum; inactive = score below 0.9); conditions: actives raise or lower the signal
Outline: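 Read-out is androstenedione secreted into medium, measured by tandem mass spectrometry after liquid-liquid extraction. Cells were H295R, dosed for 48 h per modified OECD 456; activity fitted in both directions relative to DMSO.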

Measured: AC50

Chain of Bile acid receptor (Homo sapiens) (Q96RI1 whole entry, looked up, the tested form may be a part): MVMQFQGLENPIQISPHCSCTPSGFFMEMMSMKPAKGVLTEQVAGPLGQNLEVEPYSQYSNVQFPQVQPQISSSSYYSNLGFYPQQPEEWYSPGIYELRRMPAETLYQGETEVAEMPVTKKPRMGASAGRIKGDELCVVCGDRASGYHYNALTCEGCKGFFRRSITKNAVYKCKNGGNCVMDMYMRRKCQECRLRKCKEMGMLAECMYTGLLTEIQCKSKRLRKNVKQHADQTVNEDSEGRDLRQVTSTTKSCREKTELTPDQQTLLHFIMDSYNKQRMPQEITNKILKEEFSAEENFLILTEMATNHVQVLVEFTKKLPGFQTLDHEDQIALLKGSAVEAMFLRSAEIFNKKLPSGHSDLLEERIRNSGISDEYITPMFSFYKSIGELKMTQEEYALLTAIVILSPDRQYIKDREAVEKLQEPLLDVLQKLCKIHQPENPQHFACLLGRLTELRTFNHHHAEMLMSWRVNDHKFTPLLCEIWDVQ
Chain of Fatty acid synthase (Homo sapiens) (P49327 whole entry, looked up): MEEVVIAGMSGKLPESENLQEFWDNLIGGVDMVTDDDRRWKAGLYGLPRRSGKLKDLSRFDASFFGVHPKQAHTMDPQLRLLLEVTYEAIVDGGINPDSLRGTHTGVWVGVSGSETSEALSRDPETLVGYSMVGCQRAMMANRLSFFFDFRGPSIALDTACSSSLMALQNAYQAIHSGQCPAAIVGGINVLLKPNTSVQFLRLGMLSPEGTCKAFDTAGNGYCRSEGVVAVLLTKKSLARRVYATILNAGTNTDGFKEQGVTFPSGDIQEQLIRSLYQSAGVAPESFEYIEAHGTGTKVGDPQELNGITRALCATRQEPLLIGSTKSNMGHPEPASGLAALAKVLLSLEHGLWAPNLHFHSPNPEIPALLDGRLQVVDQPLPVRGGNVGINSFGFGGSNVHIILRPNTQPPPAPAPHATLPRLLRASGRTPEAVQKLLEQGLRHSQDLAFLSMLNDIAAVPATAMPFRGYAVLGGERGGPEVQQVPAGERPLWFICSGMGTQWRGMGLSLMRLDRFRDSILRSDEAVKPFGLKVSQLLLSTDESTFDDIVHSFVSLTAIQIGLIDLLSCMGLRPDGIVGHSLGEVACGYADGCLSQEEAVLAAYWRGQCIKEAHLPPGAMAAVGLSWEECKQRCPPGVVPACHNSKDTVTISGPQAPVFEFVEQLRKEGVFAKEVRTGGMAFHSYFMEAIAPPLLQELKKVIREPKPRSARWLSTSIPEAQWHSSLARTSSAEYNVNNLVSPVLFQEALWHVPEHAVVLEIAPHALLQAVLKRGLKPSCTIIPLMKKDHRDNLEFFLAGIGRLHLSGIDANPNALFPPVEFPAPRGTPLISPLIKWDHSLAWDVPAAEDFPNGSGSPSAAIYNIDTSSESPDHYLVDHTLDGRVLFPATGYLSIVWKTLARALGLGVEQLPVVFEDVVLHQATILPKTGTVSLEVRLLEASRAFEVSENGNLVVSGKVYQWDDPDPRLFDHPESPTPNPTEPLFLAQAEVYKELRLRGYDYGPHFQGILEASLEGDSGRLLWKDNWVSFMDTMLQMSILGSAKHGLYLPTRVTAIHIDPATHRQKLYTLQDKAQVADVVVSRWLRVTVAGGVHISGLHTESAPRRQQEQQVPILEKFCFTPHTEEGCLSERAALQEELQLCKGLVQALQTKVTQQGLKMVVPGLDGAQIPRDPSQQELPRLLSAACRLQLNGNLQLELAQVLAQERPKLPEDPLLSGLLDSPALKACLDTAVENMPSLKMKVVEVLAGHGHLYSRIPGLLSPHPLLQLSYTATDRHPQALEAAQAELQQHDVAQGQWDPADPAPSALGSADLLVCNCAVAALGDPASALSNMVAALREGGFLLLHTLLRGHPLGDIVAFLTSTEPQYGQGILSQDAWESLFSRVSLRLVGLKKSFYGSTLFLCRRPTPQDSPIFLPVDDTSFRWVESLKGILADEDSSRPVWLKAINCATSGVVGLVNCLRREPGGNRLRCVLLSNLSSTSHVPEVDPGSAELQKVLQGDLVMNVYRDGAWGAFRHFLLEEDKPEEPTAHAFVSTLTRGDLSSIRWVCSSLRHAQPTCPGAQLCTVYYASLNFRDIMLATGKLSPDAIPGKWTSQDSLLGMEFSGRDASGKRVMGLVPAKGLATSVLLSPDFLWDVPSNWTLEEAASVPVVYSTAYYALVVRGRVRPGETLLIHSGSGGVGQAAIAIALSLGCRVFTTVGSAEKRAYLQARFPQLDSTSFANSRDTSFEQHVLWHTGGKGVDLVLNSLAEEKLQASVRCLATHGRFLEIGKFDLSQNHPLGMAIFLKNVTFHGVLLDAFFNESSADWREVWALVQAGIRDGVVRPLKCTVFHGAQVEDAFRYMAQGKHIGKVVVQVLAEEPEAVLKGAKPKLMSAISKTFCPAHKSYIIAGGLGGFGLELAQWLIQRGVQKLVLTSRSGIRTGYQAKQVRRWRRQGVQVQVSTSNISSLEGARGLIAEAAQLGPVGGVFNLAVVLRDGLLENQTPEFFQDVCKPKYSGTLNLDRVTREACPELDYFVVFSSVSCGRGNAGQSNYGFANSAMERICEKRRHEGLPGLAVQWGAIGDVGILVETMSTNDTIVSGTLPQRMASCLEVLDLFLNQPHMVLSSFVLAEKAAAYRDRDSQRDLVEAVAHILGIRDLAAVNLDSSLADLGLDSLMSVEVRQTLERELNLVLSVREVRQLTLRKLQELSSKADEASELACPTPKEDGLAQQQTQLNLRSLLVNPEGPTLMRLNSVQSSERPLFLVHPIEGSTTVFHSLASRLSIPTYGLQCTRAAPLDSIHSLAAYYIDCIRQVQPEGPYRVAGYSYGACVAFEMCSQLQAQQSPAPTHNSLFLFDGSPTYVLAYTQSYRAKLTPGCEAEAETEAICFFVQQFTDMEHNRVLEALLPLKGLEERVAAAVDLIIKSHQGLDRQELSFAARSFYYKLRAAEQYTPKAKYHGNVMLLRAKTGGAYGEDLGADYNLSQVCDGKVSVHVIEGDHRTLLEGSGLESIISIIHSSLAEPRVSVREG
Chain of Peroxisome proliferator-activated receptor gamma (Homo sapiens) (P37231 whole entry, looked up, the tested form may be a part): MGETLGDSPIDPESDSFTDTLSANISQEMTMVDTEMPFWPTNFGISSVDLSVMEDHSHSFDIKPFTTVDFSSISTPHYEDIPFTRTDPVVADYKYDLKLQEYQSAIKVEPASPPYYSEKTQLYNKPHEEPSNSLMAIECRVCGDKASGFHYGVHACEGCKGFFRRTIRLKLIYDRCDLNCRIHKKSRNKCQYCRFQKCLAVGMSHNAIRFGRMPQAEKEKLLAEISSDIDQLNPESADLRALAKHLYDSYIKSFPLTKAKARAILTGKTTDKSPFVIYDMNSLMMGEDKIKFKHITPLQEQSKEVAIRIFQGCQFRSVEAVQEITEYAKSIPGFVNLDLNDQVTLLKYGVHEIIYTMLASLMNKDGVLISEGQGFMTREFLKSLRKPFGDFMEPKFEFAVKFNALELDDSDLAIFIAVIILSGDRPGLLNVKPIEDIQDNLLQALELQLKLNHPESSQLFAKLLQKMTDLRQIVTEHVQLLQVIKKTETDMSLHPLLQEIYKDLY
Chain of Retinoic acid receptor RXR-alpha (Homo sapiens) (P19793 whole entry, looked up, the tested form may be a part): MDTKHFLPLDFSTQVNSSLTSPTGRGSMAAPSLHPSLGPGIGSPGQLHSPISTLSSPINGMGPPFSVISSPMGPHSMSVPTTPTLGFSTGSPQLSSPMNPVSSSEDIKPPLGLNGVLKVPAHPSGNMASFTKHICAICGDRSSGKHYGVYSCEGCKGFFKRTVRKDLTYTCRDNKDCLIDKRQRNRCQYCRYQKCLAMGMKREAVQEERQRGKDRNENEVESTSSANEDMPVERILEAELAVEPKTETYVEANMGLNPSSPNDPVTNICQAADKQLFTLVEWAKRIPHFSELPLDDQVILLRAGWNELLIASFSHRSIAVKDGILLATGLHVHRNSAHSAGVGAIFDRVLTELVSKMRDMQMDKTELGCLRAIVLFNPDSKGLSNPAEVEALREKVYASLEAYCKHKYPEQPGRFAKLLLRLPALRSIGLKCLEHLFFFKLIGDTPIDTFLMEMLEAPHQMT

CC(C)C1(C)N=C(c2nc3ccccc3cc2C(=O)O)NC1=O (configuration not stated)
inactive: [1] | [2] | [3] | [4] | [5] | [6] | [7] | [8] | [9]

CCOC(=O)C(Cl)Cc1cc(-n2nc(C)n(C(F)F)c2=O)c(F)cc1Cl (configuration not stated)
active: [1] 22.4 µM | [3] 12.7 µM | [12] 50 µM | [15] 17.2 µM
inactive: [2] | [3] | [4] | [5] | [6] | [10] | [11] | [13] | [14] | [16] | [17] | [18] | [7] | [8] | [9]

Fc1ccc(Oc2ccnc3cc(Cl)cc(Cl)c23)cc1
active: [1] 12.6 µM | [2] 29.1 µM | [3] 28.3 µM | [4] 70.8 µM and 65.4 µM
inactive: [3] | [5] | [6] | [7] | [8] | [19] | [9]

CCCCC(CC)COC(=O)c1ccccc1C(=O)OCC(CC)CCCC (configuration not stated)
inactive: [1] | [2] | [3] | [4] | [5] | [6] | [7] | [8] | [19] | [9]

COC(=O)c1ccccc1C(=O)OC
inactive: [1] | [2] | [3] | [4] | [5] | [6] | [7] | [8] | [19] | [9]

COc1ccc(C(c2ccc(OC)cc2)C(Cl)(Cl)Cl)cc1
inactive: [3] | [4] | [5] | [6] | [7] | [9]
active: [1] 32.1 µM and 35 µM and 27 µM | [2] 30.4 µM and 35.6 µM and 28.4 µM | [3] 66 µM | [8] 80.5 µM

CC(C)Oc1cc(-n2nc(C(C)(C)C)oc2=O)c(Cl)cc1Cl
active: [1] 29.5 µM | [2] 58.7 µM | [3] 50 µM | [4] 74.7 µM | [11] 0.951 µM | [9] 84.1 µM
inactive: [3] | [4] | [5] | [6] | [10] | [12] | [20] | [13] | [14] | [15] | [16] | [17] | [18] | [7] | [8]

COP(N)(=O)SC (configuration not stated)
inactive: [1] | [2] | [3] | [4] | [5] | [6] | [7] | [8] | [19] | [9]

Cc1c(F)c(F)c(COC(=O)C2C(/C=C(\Cl)C(F)(F)F)C2(C)C)c(F)c1F (configuration not stated)
inactive: [1] | [2] | [3] | [5] | [6] | [10] | [11] | [12] | [13] | [14] | [15] | [16] | [17] | [18] | [7] | [8] | [19] | [9]

C=CCC1=C(C)[C@@H](OC(=O)[C@@H]2[C@@H](C=C(C)C)C2(C)C)CC1=O
active: [1] 16.6 µM | [2] 50 µM | [3] 31.5 µM | [4] 80.6 µM
inactive: [3] | [4] | [5] | [6] | [7] | [8] | [19] | [9]

COC(=O)C(C)Oc1ccc(Oc2ccc(Cl)cc2Cl)cc1 (configuration not stated)
active: [1] 66.2 µM
inactive: [2] | [3] | [5] | [6] | [7] | [8] | [19] | [9]

CCON=C(CC)C1=C(O)CC(c2c(C)cc(C)cc2C)CC1=O (configuration not stated)
inactive: [1] | [2] | [3] | [4] | [5] | [6] | [10] | [11] | [12] | [20] | [13] | [14] | [15] | [18] | [7] | [19] | [9]
active: [8] 50 µM
